Here are results for 15 sequences from paper PMC3218832.

What all share (experiment): protein binding microarray; high values mean tight binding
What all share (details): dsDNA, one strand shown

The target in experiment [1] is RELARELA (p65 homodimer) (Homo sapiens, UniProt Q04206 1-307).
For experiment [2], the target named is p50p50 homodimer (Homo sapiens, UniProt P19838 7-356).
Experiment [3] deals with T1, p52p52 homodimer (Homo sapiens, UniProt Q00653 4-332).
T1 sequence: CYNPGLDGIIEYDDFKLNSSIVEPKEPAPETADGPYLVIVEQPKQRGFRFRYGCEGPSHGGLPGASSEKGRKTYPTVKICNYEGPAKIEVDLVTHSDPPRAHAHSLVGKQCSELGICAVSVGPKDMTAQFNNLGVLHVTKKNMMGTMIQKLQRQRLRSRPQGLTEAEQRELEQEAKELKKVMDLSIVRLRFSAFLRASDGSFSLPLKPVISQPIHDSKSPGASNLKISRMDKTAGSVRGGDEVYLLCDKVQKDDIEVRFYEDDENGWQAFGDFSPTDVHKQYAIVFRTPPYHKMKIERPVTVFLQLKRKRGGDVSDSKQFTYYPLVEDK

Experiment [4] addresses RELA (p65) subunit of heterodimer;p50 subunit (Homo sapiens;Homo sapiens, UniProt Q04206;P19838 1-307;7-356).
In experiment [5] the target is RELA (p65) subunit of heterodimer;p52 subunit (Homo sapiens;Homo sapiens, UniProt Q04206;Q00653 1-307;4-332).
Experiment [6] has as its target RELB subunit;p50 subunit (Homo sapiens;Homo sapiens, UniProt Q01201;P19838 120-401;7-356).
Experiment [7] concerns the target T2, RELB subunit;p52 subunit (Homo sapiens;Homo sapiens, UniProt Q01201;Q00653 120-401;4-332).
T2 sequence 1: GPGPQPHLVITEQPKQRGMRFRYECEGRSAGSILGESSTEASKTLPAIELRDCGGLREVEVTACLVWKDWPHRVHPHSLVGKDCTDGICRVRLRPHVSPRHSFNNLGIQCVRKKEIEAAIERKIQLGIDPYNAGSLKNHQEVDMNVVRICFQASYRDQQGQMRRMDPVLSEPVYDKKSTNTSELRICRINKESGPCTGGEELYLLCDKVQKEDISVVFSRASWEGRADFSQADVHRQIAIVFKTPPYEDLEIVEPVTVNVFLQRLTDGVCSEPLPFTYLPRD
T2 sequence 2: T1 sequence

Experiment [8] deals with C-Rel subunit;p50 subunit (Homo sapiens;Homo sapiens, UniProt Q04864;P19838 1-285;7-356).
Experiment [9] addresses T3, C-Rel subunit;p52 subunit (Homo sapiens;Homo sapiens, UniProt Q04864;Q00653 1-285;4-332).
T3 sequence 1: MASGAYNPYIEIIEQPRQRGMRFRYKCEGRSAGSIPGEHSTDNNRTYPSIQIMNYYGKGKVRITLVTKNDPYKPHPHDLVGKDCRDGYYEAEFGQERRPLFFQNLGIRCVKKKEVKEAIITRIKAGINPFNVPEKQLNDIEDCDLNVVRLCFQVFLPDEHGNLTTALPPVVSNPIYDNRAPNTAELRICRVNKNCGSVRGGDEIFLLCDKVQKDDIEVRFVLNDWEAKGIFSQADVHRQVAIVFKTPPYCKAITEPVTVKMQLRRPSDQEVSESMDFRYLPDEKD
T3 sequence 2: T1 sequence

RELARELA (p65 homodimer), sequence (Q04206 1-307): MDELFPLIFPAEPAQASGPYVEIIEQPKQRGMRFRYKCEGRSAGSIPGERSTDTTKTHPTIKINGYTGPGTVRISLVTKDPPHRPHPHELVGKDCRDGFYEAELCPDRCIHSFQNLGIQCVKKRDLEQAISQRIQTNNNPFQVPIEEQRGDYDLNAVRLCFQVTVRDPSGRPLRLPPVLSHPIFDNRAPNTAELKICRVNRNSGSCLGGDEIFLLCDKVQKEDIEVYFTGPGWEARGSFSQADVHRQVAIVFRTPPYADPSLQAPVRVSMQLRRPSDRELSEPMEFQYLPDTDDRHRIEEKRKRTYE
RELA (p65) subunit of heterodimer;p50 subunit, sequence (Q04206 1-307, chain 1 of 2): as the sequence (Q04206 1-307) above
RELA (p65) subunit of heterodimer;p50 subunit, sequence (P19838 7-356, chain 2 of 2): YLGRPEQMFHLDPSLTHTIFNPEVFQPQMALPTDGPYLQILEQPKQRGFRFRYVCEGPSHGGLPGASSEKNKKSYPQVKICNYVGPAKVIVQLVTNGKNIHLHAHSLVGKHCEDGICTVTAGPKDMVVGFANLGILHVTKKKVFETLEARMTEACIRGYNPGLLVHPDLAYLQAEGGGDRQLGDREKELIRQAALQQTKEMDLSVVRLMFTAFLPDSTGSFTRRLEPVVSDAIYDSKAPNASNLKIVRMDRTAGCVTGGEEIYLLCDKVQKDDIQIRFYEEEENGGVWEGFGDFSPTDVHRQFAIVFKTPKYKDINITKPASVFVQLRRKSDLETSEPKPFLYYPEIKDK
p50p50 homodimer, sequence (P19838 7-356): as the sequence (P19838 7-356, chain 2 of 2) above

Regarding GAGGGTGTCCC, the binding signal in experiment [1] is 0.223 z-score; in [2], 0.0932 z-score; in [3], 0.206 z-score; in [4], 0.366 z-score; in [5], 0.191 z-score; in experiment [6], 0.314 z-score. Also, the values for the binding signal in experiment [7], in [8] and in experiment [9] were 0.399 z-score, 0.469 z-score and 0.107 z-score, respectively.

As to AAAGGCACCCT, the binding signal in experiment [1] was -1.13 z-score; in [2] it was -0.88 z-score; in [3], -0.454 z-score; in experiment [4], -0.697 z-score; in experiment [5], -0.787 z-score; in [6] it was -0.685 z-score. The results for the binding signal in experiment [7], in experiment [8] and in experiment [9] were -0.711 z-score, -1.07 z-score and -0.741 z-score, respectively.

For AGGAGCGCCCC, the binding signal in experiment [1] was -0.227 z-score; in experiment [2] it was -0.229 z-score; in experiment [3], 0.018 z-score; in experiment [4], 0.186 z-score; in [5], 0.348 z-score; in experiment [6], -0.0805 z-score. Further, the values for the binding signal in [7], in [8] and in experiment [9] were 0.162 z-score, 0.0948 z-score and 0.277 z-score, respectively.

With GAGTATATCCT, the binding signal was -0.264 z-score in experiment [1]; -1.06 z-score in experiment [2]; -0.578 z-score in experiment [3]; -0.876 z-score in experiment [4]; -0.768 z-score in [5]; -1 z-score in experiment [6]. The binding signal in experiment [7] is -0.866 z-score; in experiment [8], -1.36 z-score; in experiment [9] it was -0.891 z-score.

Take AGAAAACTCCC: the binding signal in experiment [1] stood at 1.36 z-score; in experiment [2], 1.03 z-score; in experiment [3], 0.9 z-score; in experiment [4], 1.14 z-score; in [5] it was 0.979 z-score; in experiment [6], 1.35 z-score. Besides, the binding signal in experiment [7] came out at 0.74 z-score; in experiment [8] it was 0.654 z-score; in experiment [9], 0.947 z-score.

In the case of GAGATTACCCT, the binding signal in [1] amounted to 0.00649 z-score; in experiment [2], 0.801 z-score; in [3] it was 0.46 z-score; in [4] it was 0.604 z-score; in [5], 0.372 z-score; in experiment [6], 0.519 z-score. Besides, the results for the binding signal in experiment [7], in experiment [8] and in experiment [9] were 0.477 z-score, 0.426 z-score and 0.377 z-score, respectively.

For AGAGGAGCCCC, the binding signal in experiment [1] is -0.573 z-score; in experiment [2] it was 0.291 z-score; in experiment [3] it was 0.0479 z-score; in [4], -0.113 z-score; in experiment [5], -0.0242 z-score; in experiment [6], 0.0681 z-score. The binding signal is 0.0342 z-score in [7], -0.0137 z-score in experiment [8] and -0.225 z-score in experiment [9].

Consider CAAAACACCCC, for which the binding signal was 0.0833 z-score in experiment [1]; 0.707 z-score in experiment [2]; 0.313 z-score in experiment [3]; 0.534 z-score in experiment [4]; 0.701 z-score in experiment [5]; 0.488 z-score in experiment [6]. The binding signal in [7] was determined as 1.03 z-score; in [8], 0.611 z-score; in [9], 0.701 z-score.

With GAGGTTGCCCT, the binding signal is -0.221 z-score in experiment [1]; -1.5 z-score in experiment [2]; -0.704 z-score in [3]; -0.605 z-score in experiment [4]; -0.676 z-score in [5]; -0.817 z-score in experiment [6]. For the same sequence, the binding signal in [7] is -0.624 z-score; in [8], -0.77 z-score; in experiment [9] it was -0.503 z-score.

For GAAGACCTCCT, the binding signal is -0.649 z-score in experiment [1]; -2.61 z-score in experiment [2]; -0.857 z-score in [3]; -0.905 z-score in experiment [4]; -0.909 z-score in experiment [5]; -1.23 z-score in [6]. Also, the binding signal was -0.869 z-score in experiment [7], -1.61 z-score in [8] and -0.944 z-score in experiment [9].

In the case of GAGAAGCCCCT, the binding signal in experiment [1] was -0.384 z-score; in [2], 1.19 z-score; in experiment [3] it was 1.26 z-score; in experiment [4], 1.3 z-score; in experiment [5], 1.14 z-score; in experiment [6] it was 1.22 z-score. The binding signal in experiment [7] was 1.41 z-score; in [8], 0.87 z-score; in experiment [9] it was 0.78 z-score.

Regarding AAATTACTCCC, the binding signal in [1] is 0.447 z-score; in experiment [2], 0.204 z-score; in [3], -0.0753 z-score; in [4], 0.132 z-score; in experiment [5], -0.25 z-score; in experiment [6], 0.146 z-score. Also, the figures for the binding signal in experiment [7], in [8] and in experiment [9] were -0.105 z-score, 0.213 z-score and -0.11 z-score, respectively.

Regarding GGATATCTCCC, the binding signal came to 0.156 z-score in experiment [1]; 0.192 z-score in experiment [2]; 0.0332 z-score in experiment [3]; 0.149 z-score in experiment [4]; 0.0232 z-score in experiment [5]; 0.028 z-score in experiment [6]. Also, the binding signal in experiment [7] was -0.143 z-score; in experiment [8], -0.122 z-score; in [9], -0.036 z-score.

In the case of AGGAGGTCCCC, the binding signal in [1] was 0.488 z-score; in experiment [2] it was 0.454 z-score; in [3] it was 0.466 z-score; in experiment [4] it was 0.767 z-score; in [5], 0.75 z-score; in experiment [6], 0.631 z-score. The binding signal in experiment [7] is 0.644 z-score; in experiment [8] it was 0.617 z-score; in experiment [9], 0.715 z-score.

On to AGGTGGTCCCT, for which the binding signal was -0.0291 z-score in experiment [1]; 0.913 z-score in experiment [2]; 0.63 z-score in experiment [3]; 0.18 z-score in experiment [4]; 0.558 z-score in experiment [5]; 0.666 z-score in [6]. Also, the results for the binding signal in experiment [7], in [8] and in [9] were 0.659 z-score, 0.227 z-score and 0.391 z-score, respectively.
